The text below walks through data of PMC4552634, “A New Set of Chemical Starting Points with Plasmodium falciparum Transmission-Blocking Potential for Antimalarial Drug Discovery” (PLoS ONE, 2015).

The campaign covered roughly 13,000 compounds. About 3,200 (25%) showed an effect of 50% or more. This is one part of the list.

The assay concerns P. falciparum stage V gametocytes. Further details: BacTiter-Glo ATP luminescence viability of purified stage V gametocytes in 384-well plates, per cent inhibition versus DMSO. The following applies: 48 h, 5 µM; inhibitor.
As to `CN1CCN(c2cc3c(cc2Cl)CCN3C(=O)Cc2ccc(Cl)c(NC(=O)Nc3cccc([N+](=O)[O-])c3)c2)CC1` [TCMDC-139473], the “% Inhibition” value came out at -0.749%.

As for `O=C(Nc1ccc2c(c1)CN(Cc1ccc(N3CCCC3)o1)CCC2)c1cncs1` [TCMDC-134724], the “% Inhibition” value was -13.68%.

`O=C(c1cccc(-c2cccc(-c3nc4cc(C(F)(F)F)ccc4[nH]3)c2)c1)N1CCCCC1CN1CCC(O)C1` (stereo not drawn) [TCMDC-132346]: the “% Inhibition” value was found to be -18.68%.

Take `COc1cc(C(=O)NC2CCN(Cc3ccccc3)CC2)ccc1-c1nc2c(Cl)cc(C(F)(F)F)cc2[nH]1` [TCMDC-140085]: the “% Inhibition” value is listed as -15.98%.

`O=C(NCCCCCN1CCC(c2c[nH]c3ccccc23)CC1)Nc1ccc(I)c(Cl)c1` [TCMDC-139202]: the “% Inhibition” value is recorded as -23.12%.

In the case of `c1ccc(-c2nc(NCCCn3ccnc3)cc(-c3ccncc3)n2)cc1` [TCMDC-125417], the “% Inhibition” value is given as 49.28%.

Take `O=C(NCCCCN1CCC(O)(c2ccc3c(c2)OCO3)CC1)c1ccc(NC(=O)c2ccc(Cl)cc2)cc1` [TCMDC-138356]: the “% Inhibition” value is on record as -1.021%.

As to `Nc1nc(N)c2c(ccc3c2ccn3CC2CC2)n1` [TCMDC-123991], the “% Inhibition” value is given as 40.96%.

Regarding `Cc1cc(C)nc(-n2[nH]c(C)c(Cc3ccc(C(C)(C)C)cc3)c2=O)n1` [TCMDC-125382], the “% Inhibition” value was 16.36%.

With `O=C(CN1CCCCC1)Nc1ccc(Nc2nccc(NCC(O)c3ccccc3)n2)cc1` (stereo not drawn) [TCMDC-136469], the “% Inhibition” value was -6.593%.

Consider `Cn1c(NC(=O)C2CCC(CNC(=O)c3ccc(O)c(-c4ccc(Cl)c(Cl)c4)c3)CC2)nc2ccccc21` (stereo not drawn) [TCMDC-140897], for which the “% Inhibition” value is 13.96%.

Regarding `CCOc1ccc(C(Cc2ccccc2)NC(=O)c2cccnc2)cc1OCC` (stereo not drawn) [TCMDC-124519], the “% Inhibition” value amounted to 50.66%.

For the molecule `CCCCCCn1c(Sc2ccc(C#N)c([N+](=O)[O-])c2)nnc1-c1ccccc1` [TCMDC-135607], the “% Inhibition” value was 41.57%.

Turning to `CC(C)c1ccc(CN2CCC(NC(=O)c3ccc(-c4cccc(Cl)c4)s3)CC2)cc1` [TCMDC-134347], the “% Inhibition” value turned out to be -17.88%.

As to `COc1ccc(C(=O)N2CCc3cc4nccc(N5CCN6CCC[C@H]6C5)c4cc32)cc1` [TCMDC-140035], the “% Inhibition” value was 84.78%.

As for `CN(C)CCN(C)Cc1ccc(-c2ccc3c(Nc4ccc(Oc5ccccc5)cc4)ccnc3c2)o1` [TCMDC-138400], the “% Inhibition” value is reported as 100.2%.

For the molecule `CCC(NC(=O)c1ccccc1NC(=O)c1ccc(C)cc1)C(=O)OC` (stereo not drawn) [TCMDC-124179], the “% Inhibition” value was found to be 51.66%.

Take `CNCCNc1nccc(N2CCc3ncnc(Nc4ccc(OCc5cccc(F)c5)c(Cl)c4)c3C2)n1` [TCMDC-135478]: the “% Inhibition” value came out at 99.42%.

With `COCCOc1ccc(C(F)(F)F)cc1NC(=O)Cc1c(F)cccc1Cl` [TCMDC-125025], the “% Inhibition” value stood at -70.46%.

In the case of `COc1ccc(N2CCc3c(-c4cccc5cnccc45)cc(C)nc32)c(C)c1` [TCMDC-136362], the “% Inhibition” value is -0.3846%.

As for `O=C(N[C@@H](Cc1ccccc1)C(=O)NCc1cccc2ccccc12)c1ccc(O)c(-c2ccc(Cl)c(Cl)c2)c1` [TCMDC-140877], the “% Inhibition” value was 23.34%.

As for `COc1cc(Nc2ccnc3ccc(C(C)(C)C)cc23)cc(OC)c1OC` [TCMDC-138886], the “% Inhibition” value was -36.54%.

In the case of `CC(=O)N(C)c1cccc(C(=O)Nc2cccc(-c3cccc(-c4nc5c(C)cccc5[nH]4)c3)c2)c1` [TCMDC-137071], the “% Inhibition” value is listed as 44.44%.

Regarding `CCCCCc1cc(O)c2c(c1)OC(C)(C)CC2C1=CCN(Cc2cnc3ccccc3c2)CC1` (stereo not drawn) [TCMDC-131418], the “% Inhibition” value is on record as -11.08%.

On to `CC1(C)N=C(N)N=C(N)N1OCCc1ccccc1` [TCMDC-131597], for which the “% Inhibition” value is -4.135%.

Turning to `CCN(CCCN1CCCCC1)c1cc(C)nc(Nc2ccc(C)cc2C(F)(F)F)n1` [TCMDC-132444], the “% Inhibition” value was -24.78%.

In the case of `C=CCN1CCC(N(Cc2cccc(Oc3ccccc3)c2)C(=O)C(c2ccccc2)c2ccccc2)CC1` [TCMDC-139601], the “% Inhibition” value was determined as 20.39%.

Regarding `Cc1ccc(C)c(NC(=O)NC2CCN(c3ccnc(Nc4ccc(F)cc4)n3)C2)c1` (stereo not drawn) [TCMDC-133601], the “% Inhibition” value is listed as -9.129%.

Consider `CCOc1c(Br)cc(Br)cc1CNCCCCNc1nc2ccccc2[nH]1` [TCMDC-139968], for which the “% Inhibition” value was 0.6072%.

Turning to `Cc1ccc(S(=O)(=O)c2nc(S(=O)(=O)c3ccccc3)sc2NCC2CCCO2)cc1` (stereo not drawn) [TCMDC-124749], the “% Inhibition” value is on record as 4.322%.

In the case of `O=S(=O)(c1ccc(Oc2ccccc2)cc1)N(CCC(O)(C(F)(F)F)C(F)(F)F)Cc1cccc(O)c1` [TCMDC-133480], the “% Inhibition” value worked out at 74.25%.

On to `Cc1cccc2[nH]c(-c3ccc(-c4cccc(CNCc5cccc(N)c5)c4)cc3)nc12` [TCMDC-132934], for which the “% Inhibition” value was found to be 83.13%.

As to `O=C(COc1ccc(Cl)c(Cl)c1)NCCCCCN1CCCN(C(=O)Nc2cc(Cl)cc(Cl)c2)CC1` [TCMDC-136293], the “% Inhibition” value is given as 78.53%.

Turning to `CC(=O)Nc1cccc(CNCc2ccc(-c3cnc(N4CCCC(c5ccccc5)C4)nc3)cc2)c1` (stereo not drawn) [TCMDC-133723], the “% Inhibition” value is on record as -4.34%.

For the molecule `CC(C)c1sc(N2CCN(C)CC2)nc1C(=O)Nc1cccc2c1CCCC2` [TCMDC-134303], the “% Inhibition” value is on record as -19.32%.

Take `CC(C)N(Cc1cnc2nc(N)nc(N)c2n1)c1ccc(Cl)c(Cl)c1` [TCMDC-137675]: the “% Inhibition” value is on record as 8.837%.

As for `COCCN1CCC(CNCC(C)(C)c2nc(-c3ccc(Cl)c(O)c3)c(-c3ccncc3)[nH]2)CC1` [TCMDC-140898], the “% Inhibition” value is on record as -79.12%.

Turning to `OCC1CCN(Cc2cccc(-c3ccc(-c4nc5ccc(C(F)(F)F)cc5[nH]4)cc3)c2)CC1` [TCMDC-133123], the “% Inhibition” value was found to be 76.36%.

Turning to `COc1ccc(C2N=C(N)N=C(N)N2OCc2ccccc2)cc1OC` (stereo not drawn) [TCMDC-131345], the “% Inhibition” value was 5.736%.

As to `CN(C)C(=O)CCCn1c(CNCCCNc2cc(=O)c3ccccc3[nH]2)cc2c(Cl)cc(Cl)cc21` [TCMDC-140466], the “% Inhibition” value turned out to be -27.37%.

Regarding `CC(C)c1ccc2oc(-c3ccc(NC(=O)c4ccc([N+](=O)[O-])o4)cc3)nc2c1` [TCMDC-124010], the “% Inhibition” value is listed as 79.92%.

As for `O=C(Nc1ccc(-c2nc3ccccc3[nH]2)cc1)C1CCCN(C2CCC2)C1` (stereo not drawn) [TCMDC-124687], the “% Inhibition” value was -67.58%.

Regarding `CCN(CC)CCCNc1nccc(N(C)c2ccc(NC(=O)Nc3cc(C(F)(F)F)ccc3F)cc2)n1` [TCMDC-141634], the “% Inhibition” value turned out to be 97.67%.

In the case of `CCCn1c(Sc2ccc(C#N)c([N+](=O)[O-])c2)nnc1-c1ccc(N(C)C)cc1` [TCMDC-135610], the “% Inhibition” value was found to be 57.06%.

Turning to `C=C[C@]1(C)C[C@@H](OC(=O)NC(=O)CCCS(=O)(=O)c2nnc(C)s2)[C@]2(C)[C@H](C)CC[C@]3(CCC(=O)[C@H]32)[C@@H](C)[C@@H]1O` [TCMDC-140927], the “% Inhibition” value is given as 24.97%.

On to `CN(C)CCCN1C(=O)c2[nH]nc(-c3ccc(Cl)cc3O)c2C1c1ccc(Cl)cc1` (stereo not drawn) [TCMDC-124910], for which the “% Inhibition” value is listed as -62.01%.

Regarding `CCc1c[nH]c2c(N3CCCC3=O)cc(C(=O)N[C@@H](Cc3ccccc3)[C@H](O)CNC(C)(C)c3cccc(C(F)(F)F)c3)cc12` [TCMDC-134402], the “% Inhibition” value came to 2.989%.

Regarding `Cc1ccc(CON2C(N)=NC(N)=NC23CCCCC3)c2ccccc12` [TCMDC-131589], the “% Inhibition” value worked out at 35.49%.

In the case of `Cc1cccc2nc(-c3ccc(-c4cccc(CNCCN5CCNCC5)c4)cc3)[nH]c12` [TCMDC-132867], the “% Inhibition” value turned out to be 101.3%.

`COc1cccc(C2(c3cccc(OC)c3)N=C(N)N(CCCc3ccccc3)C2=O)c1` [TCMDC-136492]: the “% Inhibition” value is reported as -28.16%.

Consider `CN(C)C(=O)c1cc(CNCc2ccccc2)ccc1-c1cccc(CNCc2ccc(-c3ccccc3)cc2)c1` [TCMDC-139617], for which the “% Inhibition” value worked out at 33.8%.

Turning to `C=CCn1c(=N)c(C(=O)NC2CCCCC2)cc2c(=O)n3cccc(C)c3nc21` [TCMDC-125083], the “% Inhibition” value was 96.68%.

For the molecule `COc1ccc(CN2CCC(C(=O)Nc3cccc(-c4cccc(Cl)c4)c3)CC2)cc1O` [TCMDC-124610], the “% Inhibition” value came out at -57.51%.

As to `CCc1ccccc1NC(=O)CN1CCN(c2ncnc3scc(-c4ccc(F)cc4)c23)CC1` [TCMDC-125248], the “% Inhibition” value is -17.47%.

Turning to `Cc1cccc2[nH]c(-c3ccc(-c4cccc(NC(=O)C(C)CN(C)C)c4)cc3)nc12` (stereo not drawn) [TCMDC-137103], the “% Inhibition” value is on record as -53.92%.

As to `CS(=O)(=O)c1cccc(-c2cnc(N)c3cc(-c4ccc(F)cc4)ccc23)c1` [TCMDC-134492], the “% Inhibition” value is 11.87%.

Consider `Cc1cccc2nc(-c3ccc(-c4cccc(CNCc5cnn(-c6ccccc6)n5)c4)s3)[nH]c12.O=C(O)C(F)(F)F` [TCMDC-132972], for which the “% Inhibition” value was -22.07%.

With `NC1CCN(Cc2cccc(-c3ccc(-c4nc5ccc(C(F)(F)F)cc5[nH]4)cc3)c2)C1` (stereo not drawn) [TCMDC-133837], the “% Inhibition” value is recorded as 42.56%.

Turning to `CC(=O)Nc1ccc(CN(Cc2ccc(OC(C)(C)C)cc2)Cc2ccc3c(c2)OCCO3)cc1` [TCMDC-136616], the “% Inhibition” value is on record as -22.37%.

As to `O=C(NC1CCC(CN2CCC(c3c[nH]c4ccccc34)CC2)CC1)[C@H]1Cc2ccccc2CN1` (stereo partly drawn) [TCMDC-140311], the “% Inhibition” value is on record as 105%.

With `COc1ccc2nccc(N3CCC(SCCNCc4cc5c(cn4)OCCO5)C3)c2n1` (stereo not drawn) [TCMDC-134286], the “% Inhibition” value is 24.01%.

For `CC(C)N1CCC(NC(=O)N2CCCN(c3ncnc4cc(-c5ccccc5)sc34)CC2)CC1` [TCMDC-134391], the “% Inhibition” value is listed as 65.6%.

Take `O=C(/C=C/c1ccc(Cl)c(Cl)c1)NCCCCCN1CCC(NC(=O)Nc2ccc(Cl)cc2Cl)CC1` [TCMDC-135729]: the “% Inhibition” value is on record as -21.32%.

With `Cc1nnsc1C(=O)Nc1ccc(-c2cccc(-c3nc4ccc(F)cc4[nH]3)c2)cc1` [TCMDC-137080], the “% Inhibition” value is -15.9%.

For the molecule `CCCC(C)Nc1nc(C)cc(NCCC(=O)Nc2ccccc2)n1` (stereo not drawn) [TCMDC-134763], the “% Inhibition” value is reported as 23.15%.

On to `CCN(CCNC(=O)Cn1c(C)cc2cc([N+](=O)[O-])ccc21)c1cccc(C)c1` [TCMDC-140764], for which the “% Inhibition” value was 1.649%.

`CS(=O)(=O)c1ccc(CNCc2ccc(-c3cccc(-c4nc5cc(F)ccc5[nH]4)c3)cc2)cc1.O=C(O)C(F)(F)F` [TCMDC-132904]: the “% Inhibition” value is 15.16%.

As for `Cc1cccc2[nH]c(-c3cccc(-c4cccc(NC(=O)C(C)CN5CCN(C)CC5)c4)c3)nc12` (stereo not drawn) [TCMDC-137150], the “% Inhibition” value is on record as 88.37%.

For the molecule `c1cc(-c2ccc(CNC3CC3)cc2)cc(-c2nc3ccccc3[nH]2)c1` [TCMDC-132538], the “% Inhibition” value is -44.27%.

For the molecule `COc1ccc(-c2ncnc(C(F)(F)F)c2-c2ccc(Cl)cc2)c(O)c1` [TCMDC-123728], the “% Inhibition” value amounted to 11.32%.

In the case of `COc1ccc(C(=O)Nc2ccc3nc(N4CCCCC4)cc(C)c3c2)cc1OC` [TCMDC-124422], the “% Inhibition” value is listed as 4.122%.

For `N#Cc1cccc(Nc2ncc3c(-c4cccc(NC(=O)Cc5cccc(Cl)c5)c4)c[nH]c3n2)c1` [TCMDC-134682], the “% Inhibition” value was determined as 19.68%.

By % Inhibition is commonly meant the relative decrease from the control value, in per cent.
